According to paper PMC5540273 (PLoS ONE, 2017):

Experiments:
Settings in all cases: concentration: 1 μM, replicates: in singlicate; n = 1
[1] = test system: TYK2(JH2domain-pseudokinase)
TYRO3 = test system: TYRO3
ULK1 = test system: ULK1
ULK2 = test system: ULK2
ULK3 = test system: ULK3
VEGFR2 = test system: T1, VEGFR2
T1 construct: gene KDR

VPS34 = test system: T2, VPS34
T2 construct: gene PIK3C3

VRK2 = test system: VRK2
WEE1 = test system: WEE1
WEE2 = test system: WEE2
WNK1 = test system: WNK1
WNK2 = test system: WNK2
WNK3 = test system: WNK3
WNK4 = test system: WNK4
YANK1 = test system: T3, YANK1
T3 construct: gene STK32A

YANK2 = test system: T4, YANK2
T4 construct: gene STK32B

YANK3 = test system: T5, YANK3
T5 construct: gene STK32C

YES = test system: T6, YES
T6 construct: gene YES1

YSK1 = test system: T7, YSK1
T7 construct: gene STK25

YSK4 = test system: T8, YSK4
T8 construct: gene MAP3K19
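Also: KINOMEscan kinase panel screen.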

Row | SMILES | %Inh [1] [%] | %Inh (TYRO3) [%] | %Inh (ULK1) [%] | %Inh (ULK2) [%] | %Inh (ULK3) [%] | %Inh (VEGFR2) [%] | %Inh (VPS34) [%] | %Inh (VRK2) [%] | %Inh (WEE1) [%] | %Inh (WEE2) [%] | %Inh (WNK1) [%] | %Inh (WNK2) [%] | %Inh (WNK3) [%] | %Inh (WNK4) [%] | %Inh (YANK1) [%] | %Inh (YANK2) [%] | %Inh (YANK3) [%] | %Inh (YES) [%] | %Inh (YSK1) [%] | %Inh (YSK4) [%]
1 | Cc1occc1-c1ncc(OC[C@@H](N)Cc2c[nH]c3ccccc23)cc1-c1ccc2[nH]nc(C)c2c1.O=C(O)C(F)(F)F [GSK682037] | 0 | 0 | 4 | 0 | 3 | 7 | 3 | 78 | 5 | 8 | 11 | 7 | 0 | 0 | 96.5 | 95 | 94.5 | 38 | 17 | 99.5
2 | CCCCc1nn2ncccc2c1-c1ccnc(Nc2ccc(N3CCN(C)CC3)cc2)n1 [GW684941] | 93 | 1 | 23 | 6 | 17 | 94 | 15 | 50 | 4 | 9 | 11 | 31 | 54 | 56 | 78 | 74 | 25 | 81 | 0 | 57
3 | COc1cc(Nc2nccc(N3CCC(NC(=O)Nc4cccc(C(C)=O)c4)C3)n2)cc(OC)c1OC (stereo not shown) [GSK1379753] | 19 | 0 | 18 | 0 | 78 | 0 | 0 | 0 | 6 | 0 | 0 | 65 | 59 | 41 | 14 | 0 | 0 | 12 | 2 | 75
4 | Cn1cc(-c2[nH]c3cc(NC(=O)[C@H](N)C4CCCCC4)cc4c3c2C=NNC4=O)cn1 | 87 | 73 | 68 | 98.9 | 97.6 | 90.7 | 80 | 0 | 65 | 98.2 | 0 | 4 | 0 | 0 | 16 | 0 | 0 | 88 | 47 | 100
5 | CN1CCN(CCCNc2nccc(-c3c(-c4ccc(F)cc4)nn4cc(C(F)(F)F)ccc34)n2)CC1 [GW621581] | 12 | 0 | 20 | 0 | 8 | 0 | 8 | 0 | 0 | 0 | 3 | 13 | 0 | 0 | 0 | 8 | 0 | 1 | 0 | 9
6 | O=C(Nc1n[nH]c2nc(-c3ccc(O)cc3)ccc12)C1CC1 [SB-710363] | 0 | 0 | 2 | 21 | 29 | 26 | 0 | 0 | 0 | 1 | 32 | 0 | 0 | 70 | 0 | 0 | 0 | 0 | 0 | 92.2
7 | Cc1ccc(S(=O)(=O)Nc2ccc(Nc3nccc(Nc4cccc5[nH]ncc45)n3)cc2)cc1 [GSK581271] | 93.6 | 0 | 19 | 0 | 38 | 0 | 60 | 0 | 6 | 8 | 4 | 0 | 26 | 16 | 0 | 0 | 3 | 30 | 13 | 67
8 | Cl.c1ccc(-c2ccc3c(Nc4ccc5[nH]ncc5c4)ccnc3c2)nc1 [GW440137] | 32 | 0 | 12 | 0 | 11 | 66 | 0 | 0 | 0 | 5 | 11 | 14 | 19 | 28 | 3 | 1 | 7 | 14 | 9 | 51
9 | Cc1ccc(C(=O)Nc2ccc(Nc3ccnc4cc(-c5nccs5)ccc34)cc2O)cc1.Cl [GW494702] | 15 | 19 | 4 | 0 | 3 | 2 | 18 | 28 | 0 | 0 | 6 | 41 | 38 | 39 | 9 | 0 | 11 | 33 | 0 | 30
10 | O=C(Nc1ccccc1F)NC1CCN(c2ccnc(Nc3ccc(F)cc3)n2)CC1 [GSK1379800] | 43 | 0 | 0 | 0 | 6 | 0 | 0 | 4 | 21 | 0 | 9 | 6 | 37 | 34 | 0 | 0 | 1 | 4 | 0 | 14
11 | COc1cccc(C2=C(Nc3ccc(Cl)c(C(=O)O)c3)C(=O)NC2=O)c1 [SB-390769] | 100 | 0 | 100 | 100 | 100 | 0 | 0 | 31 | 14 | 0 | 100 | 8 | 100 | 43 | 100 | 7 | 0 | 8 | 0 | 100
12 | O=C(Nc1cccc(-c2nn3ncccc3c2-c2ccnc(Nc3ccccc3)n2)c1)c1c(F)cccc1F [GSK198271] | 0 | 100 | 22 | 0 | 6 | 80 | 0 | 0 | 40 | 0 | 2 | 60 | 0 | 0 | 63 | 38 | 18 | 99.5 | 20 | 18
13 | Cl.NC(=O)c1cccc(Nc2nccc(Nc3ccc(Oc4c(Cl)cccc4Cl)c(Cl)c3)n2)c1 [GW659009] | 0 | 0 | 35 | 0 | 4 | 0 | 0 | 2 | 0 | 0 | 3 | 0 | 12 | 0 | 4 | 0 | 5 | 39 | 0 | 3
14 | CN(C)S(=O)(=O)c1cc(-c2ccc3nccc(-c4cccc(S(N)(=O)=O)c4)c3c2)cnc1N [GSK1669921] | 23 | 0 | 8 | 0 | 6 | 29 | 92.7 | 7 | 9 | 17 | 0 | 0 | 0 | 0 | 31 | 0 | 2 | 1 | 0 | 93.3
15 | NCCCC(NC(=O)c1cc(Br)c(-c2ccnc3[nH]ccc23)s1)c1ccccc1.O=C(O)C(F)(F)F.O=C(O)C(F)(F)F (stereo not shown) [GSK1287544] | 6 | 0 | 54 | 0 | 13 | 3 | 28 | 0 | 2 | 4 | 30 | 0 | 11 | 8 | 0 | 0 | 0 | 0 | 0 | 95.2
16 | Cc1ccc(C)c(NC(=O)NC2CCN(c3ccnc(Nc4ccc(F)cc4)n3)C2)c1 (stereo not shown) [GSK1379720] | 48 | 0 | 0 | 0 | 10 | 0 | 0 | 45 | 4 | 0 | 5 | 0 | 43 | 48 | 0 | 0 | 28 | 9 | 0 | 29
17 | c1ccc(Oc2ccc(Nc3ccnc4cc(-c5ccc(CNCCN6CCOCC6)o5)ccc34)cc2)nc1 [GW567145] | 13 | 0 | 14 | 0 | 7 | 0 | 2 | 30 | 1 | 0 | 0 | 21 | 43 | 8 | 0 | 0 | 32 | 48 | 2 | 35
18 | COc1ccc(Nc2nccc(NCCNC(=O)c3cc4ccccc4s3)n2)cc1 [GSK1379896] | 0 | 11 | 14 | 0 | 0 | 0 | 18 | 17 | 14 | 0 | 6 | 55 | 10 | 29 | 12 | 0 | 0 | 5 | 0 | 0
19 | O=C(Nc1cccc(-c2nn3ccccc3c2-c2ccnc(Nc3cccc(F)c3)n2)c1)c1c(F)ccc(F)c1Cl [GSK357952] | 0 | 81 | 21 | 0 | 13 | 12 | 22 | 0 | 0 | 3 | 3 | 0 | 43 | 0 | 34 | 75 | 23 | 98.7 | 0 | 0
20 | CN1CCN(Cc2cccc(-c3ccc4c(Nc5ccc(Oc6ccccc6)cc5)ccnc4c3)c2)CC1 [GW578342] | 5 | 12 | 0 | 0 | 2 | 16 | 0 | 26 | 0 | 0 | 0 | 15 | 31 | 49 | 3 | 0 | 0 | 88 | 12 | 0
